Measured values taken from PubChem BioAssay (NCATS).
Where “and” joins values, the source holds several entries; their conditions need not be identical. Equal values may be shown once. Values without a mark were called inactive. Results filed as inconclusive are left out. Calls of active or inactive are those of the source. Unless noted, calls come from the whole dose curve; as a rule, active = well fitted curve in either direction with a large enough effect (not every such curve was filed as active); inconclusive = small, poorly fitted or top-dose-only effect, or another doubt; inactive = flat fitted curve, though single readings scatter.

Assays:
[1] = molecular target: Lysosomal acid glucosylceramidase (Homo sapiens) (UniProt P04062); assay: Glucocerebrosidase-p2 (AID 348; in the data active = potency below about 10 µM; note: potency is the fitted concentration of half-maximal effect); settings: purified GBA, blue fluorogenic substrate, 40 min
Outline: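 Normal human glucocerebrosidase (0.2 nM) with blue fluorogenic substrate (80 uM final) in citrate/phosphate pH 5.9 with 10mM sodium taurocholate, 0.01% tween-20; 40 min RT, NaOH/glycine stop; fluorescence Ex 365/Em 440; AC50 from a titration from 0.6 nM upwards.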

[2] = AP1 Signaling Pathway (AID 357); settings: ME-180 AP-1-bla reporter, EGF-induced, beta-lactamase ratio, 5 h; at 7.69 µM (top of the series) unless noted;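 note: ME-180 reporter cells stimulated with EGF at its EC50 level; % is set by controls: 0 for no effect and ±100 for the full control effect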
Outline: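 Beta-lactamase reporter under AP-1 response element, ME-180 background. Stimulus: EC50 EGF. Compound exposure 5 h, 37 °C. Detection: CCF4, 2.5 h RT, 460/530 nm. Values: AC50 from titration.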

[3] = molecular target: Cytochrome P450 1A2 (Homo sapiens) (UniProt P05177); assay: p450-cyp1a2 (AID 410; calls by dose curve; note: potency is the fitted concentration of half-maximal effect;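 for activity change, negative = inhibition: -100% = full effect of reference inhibitor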); settings: recombinant CYP1A2, luciferin-ME demethylation, luminescence; series mostly up to 11.4 µM
Outline: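 20nM CYP1A2, 100uM Luciferin-ME (=Km), 100mM KPO4; cpd 10 min RT; +NADPH regen, 60 min RT; stop/detect 20 min; luminescence. Normalized to furafylline 57 uM = full inhibition.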

[4] = NFAT Signaling Pathway (AID 444); settings: Jurkat NFAT-bla M1, carbachol, beta-lactamase ratio, 5 h; at 7.69 µM (top of the series) unless noted;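 note: carbachol stimulus at about its EC50 of 1 µM final; % is set by controls: 0 for no effect and ±100 for the full control effect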
Outline: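 Jurkat cells carrying an NFAT-driven β-lactamase reporter and co-transfected muscarinic M1 receptor were treated with compound plus carbachol (1 uM final, an EC50 level) for 5 h at 37 °C. CCF4 loading followed for 1 h at RT; 460/530 nm ratio gave %activity.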

[5] = molecular target: Glucocorticoid receptor (Homo sapiens) (UniProt P04150); assay: GR-GFP Redistribution (AID 450;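 active = compounds whose dose series gives a full or clear partial fitted curve of increased nuclear translocation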; note: potency is the fitted concentration of half-maximal effect); settings: U2OS GR-GFP nuclear translocation, laser cytometry, 2 h
[6] = molecular target: Glucocorticoid receptor (Homo sapiens) (UniProt P04150); assay: GR-EFC Redistribution (AID 451; calls by dose curve; note: potency is the fitted concentration of half-maximal effect); settings: CHO-K1 GR-EFC translocation, beta-gal luminescence, 2 h
Outline: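 CHO-K1 cells stably expressing nuclear-localized β-gal enzyme acceptor and GR fused C-terminally to the enzyme donor fragment; ligand-driven nuclear translocation restores β-gal by complementation. Compounds titrated up to 46 uM final, 2 h at 37 °C; luminescence read.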

[7] = molecular target: Mitogen-activated protein kinase 10 (Mus musculus) (UniProt Q61831); assay: JNK3 AlphaScreen Assay (AID 530); settings: JNK3 lysate, c-Jun phosphorylation; series mostly up to 57.1 µM;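 note: kinase came from lysate of stimulated human HepG2 cells; signal reports phosphorylation of biotinylated GST-cJun 1-79 at Ser73 with 10 µM ATP; % is set by controls: 0 for no effect and ±100 for the full control effect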
Outline: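 Biotinylated GST-cJun(1-79) served as substrate for JNK3 in HepG2 lysates stimulated with IL-1beta and TNF-alpha. ATP was 10 uM final, pH 7.6. Ser73 phosphorylation was quantified by AlphaScreen (680 nm excitation).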

[8] = molecular target: 3',5'-cyclic-AMP phosphodiesterase 4B (Homo sapiens) (UniProt Q07343); assay: qHTS Assay for Inhibitors of PDE-IV (AID 607; active = well fitted activation curve with a large enough effect in the main read-out, with a control signal flat, not every such curve was filed as active; note: % of control where 0% means no effect); settings: HEK293 ACTOne CNG channel cells, membrane potential fluorescence; series mostly up to 22.9 µM
Outline: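 HEK293 ACTOne cells with CNG channel (1000/well), endogenous PDE4; membrane potential dye, compounds up to 22.9 uM final. Fluorescence Ex 535/Em 590; RO 20-1724 (100 uM final) as reference.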

[9] = molecular target: Cytochrome P450 2C19 (Homo sapiens) (UniProt P33261); assay: qHTS Assay for Inhibitors and Substrates of Cytochrome P450 2C19 (AID 899; active = well fitted curve in the direction sought with a large enough effect; an effect the other way counts as inactive or inconclusive; note: nearly all actives have a fitted effect of over 60% in size; note: potency is the fitted concentration of half-maximal effect); settings: recombinant CYP2C19, luciferin-H EGE luminescence; series mostly up to 11.4 µM
Outline: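 Human CYP2C19 (5nM) with Luciferin-H EGE at 10uM (its KM) in 50mM KPO4 was preincubated with compound for 10 min at 37C. NADPH regeneration started a 60 min 37C reaction. Luciferin was read by luminescence, normalized to 57uM ketoconazole.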

[10] = Stat Signaling Pathway (AID 446); settings: ME-180 SIE beta-lactamase reporter, IL-6 stimulated, 5 h; at 7.69 µM (top of the series) unless noted;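 note: ME-180 cervical cancer cells given 40 pM IL-6 alongside compound; SIE-controlled beta-lactamase reporter measured as 460/530 nm FRET emission ratio; % is set by controls: 0 for no effect and ±100 for the full control effect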
Outline: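 Normalization used AC90 stimulation (300 pM IL-6) and AC90 inhibition (125 nM pan-JAK inhibitor at 40 pM IL-6). The underlying signal is SIE-driven beta-lactamase in ME-180 cells after 5 h IL-6 exposure with compound.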

[11] = molecular target: Cytochrome P450 2D6 (Homo sapiens) (UniProt P10635); assay: qHTS Assay for Inhibitors and Substrates of Cytochrome P450 2D6 (AID 891; active = well fitted curve in the direction sought with a large enough effect; an effect the other way counts as inactive or inconclusive; note: nearly all actives have a fitted effect of over 60% in size; note: potency is the fitted concentration of half-maximal effect); settings: recombinant CYP2D6, luciferin-ME EGE luminescence; series mostly up to 11.4 µM
Outline: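 Luminescent read-out of luciferin formed by 5 nM human CYP2D6 demethylating 30 uM Luciferin-ME EGE (Km level) over 60 min at room temperature after NADPH regeneration addition. Data normalized to full inhibition by 1.43 uM quinidine.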

[12] = molecular target: Cytochrome P450 3A4 (Homo sapiens) (UniProt P08684); assay: qHTS Assay for Activators of Cytochrome P450 3A4 (AID 885; active = well fitted curve in the direction sought with a large enough effect; an effect the other way counts as inactive or inconclusive; note: nearly all actives have a fitted effect of over 65% in size); settings: recombinant CYP3A4, Luciferin-PPXE luminescence, 60 min; series mostly up to 57.1 µM
Outline: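 Human CYP3A4 dealkylates Luciferin-PPXE to luciferin, which luciferase detection converts to light. Substrate was at its KM (25uM), buffer 200mM KPO4, reaction 60 min at RT.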

[13] = qHTS Assay for Identification of Small Molecule Agonists for Hypoxia Response Element Signaling Pathway (AID 914; active = well fitted activation curve with a large enough effect in the signal ratio, with a control signal flat, not every such curve was filed as active; the % refers to the signal ratio; note: % of control where 0% means no effect); settings: ME-180 (cervical carcinoma) HRE-bla reporter, beta-lactamase ratio, CoCl2, 17 h; active compounds read high
Outline: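 qHTS titration; ME-180 HRE-bla cells; EC50 CoCl2 co-treatment, 17 h at 37 degrees Celsius; CCF4 dye, ex 405nm, em 460nm and 530nm; %Activity from ratio; AC50.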

Cytochrome P450 2D6 (Homo sapiens), sequence (P10635 whole entry, looked up): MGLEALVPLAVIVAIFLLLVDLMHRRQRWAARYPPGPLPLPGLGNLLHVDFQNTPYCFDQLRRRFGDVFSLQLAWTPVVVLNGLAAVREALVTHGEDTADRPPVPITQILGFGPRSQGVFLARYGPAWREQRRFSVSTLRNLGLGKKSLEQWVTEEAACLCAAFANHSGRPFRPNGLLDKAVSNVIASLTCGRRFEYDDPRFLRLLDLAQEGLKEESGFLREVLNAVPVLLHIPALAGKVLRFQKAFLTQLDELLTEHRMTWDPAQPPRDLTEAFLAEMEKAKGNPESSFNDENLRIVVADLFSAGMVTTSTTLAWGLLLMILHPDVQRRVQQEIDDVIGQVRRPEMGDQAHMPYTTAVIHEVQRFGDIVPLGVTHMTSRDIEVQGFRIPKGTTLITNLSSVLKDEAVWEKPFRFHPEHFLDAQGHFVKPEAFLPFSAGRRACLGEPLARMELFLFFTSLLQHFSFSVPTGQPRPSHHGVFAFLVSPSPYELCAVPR
Lysosomal acid glucosylceramidase (Homo sapiens), sequence (P04062 whole entry, looked up): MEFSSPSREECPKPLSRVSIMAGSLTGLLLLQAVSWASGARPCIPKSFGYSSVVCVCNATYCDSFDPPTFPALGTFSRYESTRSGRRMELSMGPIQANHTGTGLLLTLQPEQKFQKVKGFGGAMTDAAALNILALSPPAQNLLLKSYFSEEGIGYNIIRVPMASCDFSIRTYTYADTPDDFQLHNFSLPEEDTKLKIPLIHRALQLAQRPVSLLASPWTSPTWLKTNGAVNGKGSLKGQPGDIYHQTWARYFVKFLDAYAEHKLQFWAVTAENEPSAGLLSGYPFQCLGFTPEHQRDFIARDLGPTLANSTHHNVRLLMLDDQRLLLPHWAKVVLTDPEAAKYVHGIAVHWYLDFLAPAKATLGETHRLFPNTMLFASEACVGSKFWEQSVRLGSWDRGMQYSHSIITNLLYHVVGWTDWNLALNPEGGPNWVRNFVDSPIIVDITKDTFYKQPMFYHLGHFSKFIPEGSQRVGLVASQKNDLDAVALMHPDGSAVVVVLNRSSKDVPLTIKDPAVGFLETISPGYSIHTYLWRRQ
Cytochrome P450 2C19 (Homo sapiens), sequence (P33261 whole entry, looked up): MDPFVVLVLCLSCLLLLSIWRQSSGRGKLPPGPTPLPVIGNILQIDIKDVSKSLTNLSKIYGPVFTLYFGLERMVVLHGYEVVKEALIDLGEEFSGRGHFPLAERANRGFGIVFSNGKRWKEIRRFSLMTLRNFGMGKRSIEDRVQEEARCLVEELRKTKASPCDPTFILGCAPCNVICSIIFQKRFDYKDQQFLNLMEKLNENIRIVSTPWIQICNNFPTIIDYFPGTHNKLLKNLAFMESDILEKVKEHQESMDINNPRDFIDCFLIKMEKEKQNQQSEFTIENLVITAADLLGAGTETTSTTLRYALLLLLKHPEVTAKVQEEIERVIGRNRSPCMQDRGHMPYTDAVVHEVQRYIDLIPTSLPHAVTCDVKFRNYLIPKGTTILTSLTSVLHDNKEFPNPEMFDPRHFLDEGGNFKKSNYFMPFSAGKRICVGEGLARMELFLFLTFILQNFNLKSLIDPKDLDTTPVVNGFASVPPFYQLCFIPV
3',5'-cyclic-AMP phosphodiesterase 4B (Homo sapiens), sequence (Q07343 whole entry, looked up): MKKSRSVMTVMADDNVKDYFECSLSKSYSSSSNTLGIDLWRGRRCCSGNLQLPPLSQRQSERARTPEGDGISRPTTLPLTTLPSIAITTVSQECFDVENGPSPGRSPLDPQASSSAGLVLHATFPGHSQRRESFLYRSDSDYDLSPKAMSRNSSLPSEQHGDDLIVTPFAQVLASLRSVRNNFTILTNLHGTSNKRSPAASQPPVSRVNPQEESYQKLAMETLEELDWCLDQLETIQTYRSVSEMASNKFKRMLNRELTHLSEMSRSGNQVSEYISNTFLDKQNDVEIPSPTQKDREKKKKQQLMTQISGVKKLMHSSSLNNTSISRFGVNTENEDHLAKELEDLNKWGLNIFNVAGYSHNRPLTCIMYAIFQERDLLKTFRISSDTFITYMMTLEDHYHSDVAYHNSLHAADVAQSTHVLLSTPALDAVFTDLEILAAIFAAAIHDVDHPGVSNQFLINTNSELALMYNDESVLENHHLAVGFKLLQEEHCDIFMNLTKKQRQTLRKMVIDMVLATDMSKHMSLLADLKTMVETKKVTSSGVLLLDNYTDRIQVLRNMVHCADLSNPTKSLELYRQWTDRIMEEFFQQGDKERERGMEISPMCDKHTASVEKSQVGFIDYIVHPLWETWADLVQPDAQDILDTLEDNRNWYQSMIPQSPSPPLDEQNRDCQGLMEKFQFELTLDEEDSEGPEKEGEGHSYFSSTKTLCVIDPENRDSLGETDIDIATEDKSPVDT
Glucocorticoid receptor (Homo sapiens), sequence (P04150 whole entry, looked up, the tested form may be a part): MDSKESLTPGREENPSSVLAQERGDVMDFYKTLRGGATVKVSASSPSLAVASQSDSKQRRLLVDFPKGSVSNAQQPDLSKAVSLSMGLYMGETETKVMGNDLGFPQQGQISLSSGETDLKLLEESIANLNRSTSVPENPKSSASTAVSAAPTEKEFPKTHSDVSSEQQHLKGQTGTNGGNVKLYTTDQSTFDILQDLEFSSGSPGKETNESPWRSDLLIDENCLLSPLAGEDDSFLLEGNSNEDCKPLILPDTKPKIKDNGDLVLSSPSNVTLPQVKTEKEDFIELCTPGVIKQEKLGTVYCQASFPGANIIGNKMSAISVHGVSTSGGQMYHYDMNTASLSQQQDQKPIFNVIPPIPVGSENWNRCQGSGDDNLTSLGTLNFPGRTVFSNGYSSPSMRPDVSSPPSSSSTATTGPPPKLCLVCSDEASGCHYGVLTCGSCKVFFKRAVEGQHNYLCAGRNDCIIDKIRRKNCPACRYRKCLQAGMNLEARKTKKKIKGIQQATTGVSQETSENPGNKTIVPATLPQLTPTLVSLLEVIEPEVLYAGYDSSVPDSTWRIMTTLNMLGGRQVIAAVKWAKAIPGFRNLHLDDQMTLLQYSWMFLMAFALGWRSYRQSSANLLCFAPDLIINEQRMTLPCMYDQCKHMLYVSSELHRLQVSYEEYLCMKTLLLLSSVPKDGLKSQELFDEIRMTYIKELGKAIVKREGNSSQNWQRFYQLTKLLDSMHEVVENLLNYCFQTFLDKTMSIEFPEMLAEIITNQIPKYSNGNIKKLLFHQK
Cytochrome P450 1A2 (Homo sapiens), sequence (P05177 whole entry, looked up): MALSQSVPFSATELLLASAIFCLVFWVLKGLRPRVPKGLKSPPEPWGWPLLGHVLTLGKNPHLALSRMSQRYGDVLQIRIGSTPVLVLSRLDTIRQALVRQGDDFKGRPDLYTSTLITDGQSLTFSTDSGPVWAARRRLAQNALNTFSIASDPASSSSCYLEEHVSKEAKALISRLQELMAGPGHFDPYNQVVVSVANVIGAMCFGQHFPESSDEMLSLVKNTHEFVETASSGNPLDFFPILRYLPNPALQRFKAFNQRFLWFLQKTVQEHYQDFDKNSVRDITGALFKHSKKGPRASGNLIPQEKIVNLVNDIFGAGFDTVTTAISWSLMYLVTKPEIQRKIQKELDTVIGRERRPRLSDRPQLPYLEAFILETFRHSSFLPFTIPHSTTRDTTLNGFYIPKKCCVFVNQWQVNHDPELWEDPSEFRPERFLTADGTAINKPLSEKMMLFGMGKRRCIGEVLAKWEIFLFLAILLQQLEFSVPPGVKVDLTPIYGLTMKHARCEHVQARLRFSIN
Cytochrome P450 3A4 (Homo sapiens), sequence (P08684 whole entry, looked up): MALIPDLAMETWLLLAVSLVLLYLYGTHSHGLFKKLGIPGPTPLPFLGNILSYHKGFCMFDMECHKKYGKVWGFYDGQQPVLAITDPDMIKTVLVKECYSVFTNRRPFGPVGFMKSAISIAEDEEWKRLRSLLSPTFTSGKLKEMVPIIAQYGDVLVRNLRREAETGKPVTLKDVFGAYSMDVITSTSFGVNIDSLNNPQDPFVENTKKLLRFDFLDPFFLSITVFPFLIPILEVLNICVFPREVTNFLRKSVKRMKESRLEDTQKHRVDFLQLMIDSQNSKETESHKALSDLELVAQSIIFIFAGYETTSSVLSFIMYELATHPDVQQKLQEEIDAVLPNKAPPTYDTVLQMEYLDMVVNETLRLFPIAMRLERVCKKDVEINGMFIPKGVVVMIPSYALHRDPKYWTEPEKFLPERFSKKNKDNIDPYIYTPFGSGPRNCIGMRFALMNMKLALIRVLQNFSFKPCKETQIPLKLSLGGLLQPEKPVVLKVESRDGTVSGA

SMILES | Potency [1] [µM] | activity change, negative = inhibition [2] | Potency [3] | activity change, negative = inhibition [4] [%] | Potency [5] [µM] | Potency [6] [µM] | activity change, negative = inhibition [7] | outcome [8] | Potency [9] | activity, negative = inhibition [10] | Potency [11] | activity change, negative = inhibition [3] | activity change, positive = activation [12] | activation [13] [%]
CCOC(=O)[C@@H]1[C@@H]2c3ccccc3-c3ccccc3[C@H]2C[C@H]1O | > 11.4 | -11.4% | 0.631 µM (active) | 2.27 | > 46 | > 9.22 | -2.11% [at 11.4 µM] | inactive | 2 µM (active) | – | – | – | – | –
COc1cc2ccccc2c2cc([N+](=O)[O-])oc12 | > 11.4 | 3.54% | 0.126 µM (active) | – | > 46 | > 9.22 | 16.5% [at 11.4 µM] | inactive | – | 16.1% | – | – | – | –
N=C(N)SCc1ccc(Cl)c2ccccc12 (tested in a mixture with another compound) | > 11.4 | 6.29% and 5.72% | 251 nM (active) and 158 nM (active) | -1.16 | – | – | 3.26% [at 11.4 µM] and 4.92% [at 11.4 µM] | inactive | – | -8.84% and -10.7% | 3.16 µM (active) | – | – | –
C=C(C)c1ccccc1 (tested in a mixture with another compound) | > 11.4 | -1.01% | – | -21.5 | – | – | -9.26% [at 11.4 µM] | inactive | – | -6.96% | – | -19.6% [at 2.29 µM] | – | –
NCCSC(c1ccccc1)c1ccccc1 | > 11.4 | 6.46% | 1.58 µM (active) | – | > 46 | > 9.22 | 1.83% [at 11.4 µM] | inactive | 1.26 µM (active) | – | 0.794 µM (active) | – | -39.5% [at 11.4 µM] | –
N[C@@H](Cc1cc(Br)c(O)c(Br)c1)C(=O)O | > 11.4 | -11.9% | inactive | – | > 46 | > 9.22 | 1.55% [at 11.4 µM] | inactive | – | 5.31% | – | – | – | –
CCN(CC)CCn1ncc2c(N)ncnc21 | > 11.4 | 1.87% | inactive | 0.535 | > 46 | – | -1.5% [at 11.4 µM] | inactive | – | -0.447% | – | – | – | –
CN[C@H]1[C@H](C)O[C@@H](O[C@@H]2C/C=C(/C)C/C(C)=C\C=C/CC[C@@H](C)CNC(=O)/C=C\C=C/[C@H]2C)C[C@@H]1O | > 11.4 | -6.3% | inactive | – | > 46 | > 9.22 | 1.47% [at 11.4 µM] | inactive | inactive | -1.24% | inactive | – | – | –
C[C@@]12CC[C@H]3[C@H](CCC4=CC(=O)CC[C@H]43)[C@H]1CC[C@H]2OC1(O)C(=O)c2ccccc2C1=O | > 11.4 | 1.93% | – | -18.3 | > 46 | > 9.22 | -3.36% [at 11.4 µM] | inactive | – | -10.1% | – | – | – | –
C[As+](C)(c1ccc(Br)c([N+](=O)[O-])c1)c1ccc(Br)c([N+](=O)[O-])c1.O=[N+]([O-])O | > 11.4 | 10.5% | inactive | -2.2 | > 46 | > 9.22 | -0.633% [at 11.4 µM] | inactive | – | – | – | – | – | –
C[C@H](CC(C#N)(c1ccccc1)c1ccccc1)N1CCCCC1 | > 11.4 | 17% | – | – | > 46 | > 9.22 | 1.28% [at 11.4 µM] | inactive | – | 2.01% | 2.51 µM (active) | 7.1% [at 2.29 µM] | – | 4.33
O=C(CCN1CC2CCC(CC2)C1)c1cccs1 | > 11.4 | 17.2% | 5.01 µM (active) | – | > 46 | > 9.22 | 0.402% [at 11.4 µM] | inactive | – | 1.61% | 2 µM (active) | – | – | –
COc1cc2c(cc1OC)[C@@]13CCN4C=C5CCO[C@H]6CC(=O)N2[C@@H]1[C@@H]6[C@H]5C[C@H]43 | > 11.4 | 4.45% | 5.01 µM (active) | 16.4 | – | – | 3.62% [at 11.4 µM] | inactive | – | 2.38% | – | – | – | -4.7
CC1(C)CCC(C)(C)c2c1ccc(O)c2Cc1c(O)ccc2c1C(C)(C)CCC2(C)C | > 11.4 | -8.54% | 5.01 µM (active) | – | > 46 | > 9.22 | -1.06% [at 11.4 µM] | inactive | – | 0.741% | – | – | – | –
